# Several values for one entry are separate records, joined by “and”; a condition that tells them apart may be missing. Identical values can stand only once. Records with an inconclusive call do not appear. A call without a number means that no potency is given here. Activity calls are given as the source filed them. Unless noted, the call rests on the fitted dose curve; in most records, active means well fitted curve in the direction sought with a large enough effect; inconclusive means small, poorly fitted or top-dose-only effect, or another doubt; inactive means no such curve, though single readings can be large; an effect the other way counts as inactive or inconclusive.
# Columns and labels:
# [1] = target: Calcium and integrin-binding protein 1 (Homo sapiens) (UniProt Q99828); test: Validation qHTS for Identification of Calcium Integrin Binding protein 1 (CIB1) Competitor (AID 1508618); further: potency means the concentration at half of the fitted maximal effect
# Chain of Calcium and integrin-binding protein 1 (Homo sapiens) (Q99828 whole entry, looked up): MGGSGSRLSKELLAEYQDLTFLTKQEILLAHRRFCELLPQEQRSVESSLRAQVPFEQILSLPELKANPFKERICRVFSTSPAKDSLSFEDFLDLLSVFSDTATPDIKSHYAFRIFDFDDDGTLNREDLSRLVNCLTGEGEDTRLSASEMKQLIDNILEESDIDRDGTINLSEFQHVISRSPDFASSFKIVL
# Method in brief: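 Displacement of FITC-alphaIIb peptide (100 nM) from CIB1-GST (1 uM) is monitored by polarization in quantitative HTS format; buffer carries 5 mM CaCl2 and 125 mM NaCl at pH 7.4, incubations are at room temperature.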
# [2] = Primary qHTS for small molecule stabilizers of the endoplasmic reticulum resident proteome: Secreted ER Calcium Modulated Protein (SERCaMP) assay (AID 1508630)
# Method in brief: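 The SH-SY5Y reporter protocol was run at 3 concentrations up to 38.3 uM (primary) or 11 concentrations (follow-up): 16 h compound, 100 nM thapsigargin for 4 h, then extracellular luciferase luminescence.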
# [3] = target: Catechol O-methyltransferase (Homo sapiens) (UniProt P21964); test: Confirmatory Screen for Target Class Profiling of Small Molecule Inhibitors of Methyltransferases (AID 1745852; calls by dose curve); details: MTase-Glo luminescence, SAH detection, recombinant enzyme; measured here: COMT max response; stronger effect = lower value
# Chain of Catechol O-methyltransferase (Homo sapiens) (P21964 whole entry, looked up): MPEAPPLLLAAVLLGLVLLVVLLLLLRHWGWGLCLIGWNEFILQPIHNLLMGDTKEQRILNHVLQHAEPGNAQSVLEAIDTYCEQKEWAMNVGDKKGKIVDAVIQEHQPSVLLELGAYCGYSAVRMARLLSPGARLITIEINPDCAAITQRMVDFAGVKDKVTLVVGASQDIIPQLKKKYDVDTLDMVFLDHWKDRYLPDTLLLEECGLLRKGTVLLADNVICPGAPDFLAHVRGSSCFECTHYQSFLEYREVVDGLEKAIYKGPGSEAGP
# [4] = target: Guanidinoacetate N-methyltransferase (Homo sapiens) (UniProt Q14353); test: as above; details: MTase-Glo luminescence, SAH detection, recombinant enzyme; activity change, negative = inhibition: at 57.3 µM (top of the series)
# [5] = target: Nicotinamide N-methyltransferase (Homo sapiens) (UniProt P40261); test: as above; details: MTase-Glo luminescence, SAH detection, recombinant enzyme; measured here: NNMT max response; stronger effect = lower value
# Chain of Nicotinamide N-methyltransferase (Homo sapiens) (P40261 whole entry, looked up): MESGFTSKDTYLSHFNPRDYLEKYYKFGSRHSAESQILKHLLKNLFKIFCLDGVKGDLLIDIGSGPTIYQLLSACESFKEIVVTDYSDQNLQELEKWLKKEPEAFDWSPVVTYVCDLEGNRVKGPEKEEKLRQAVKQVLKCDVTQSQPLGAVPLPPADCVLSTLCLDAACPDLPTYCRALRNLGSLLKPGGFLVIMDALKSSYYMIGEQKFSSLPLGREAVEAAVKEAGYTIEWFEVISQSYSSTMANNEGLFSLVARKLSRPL
# [6] = target: Phenylethanolamine N-methyltransferase (Homo sapiens) (UniProt P11086); test: as above; details: MTase-Glo luminescence, SAH detection, recombinant enzyme; measured here: PNMT max response; stronger effect = lower value
# Chain of Phenylethanolamine N-methyltransferase (Homo sapiens) (P11086 whole entry, looked up): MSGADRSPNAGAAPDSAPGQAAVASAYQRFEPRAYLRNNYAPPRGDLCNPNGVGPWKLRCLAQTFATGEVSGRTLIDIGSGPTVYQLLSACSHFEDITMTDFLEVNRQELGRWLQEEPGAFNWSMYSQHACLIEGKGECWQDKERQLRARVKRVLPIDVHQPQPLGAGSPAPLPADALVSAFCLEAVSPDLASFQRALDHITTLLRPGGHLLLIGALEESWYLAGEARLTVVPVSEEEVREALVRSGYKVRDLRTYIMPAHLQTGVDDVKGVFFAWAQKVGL
# Papain (Carica papaya) = Papain (Carica papaya) (UniProt P00784); test: Primary qHTS assay for inhibitors of the protease papain (AID 1645873);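 further: papain turnover of Z-FR-AMC read as the AMC fluorescence gain over 10 min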; further: potency means the concentration at half of the fitted maximal effect
# Chain of Papain (Carica papaya) (P00784 whole entry, looked up): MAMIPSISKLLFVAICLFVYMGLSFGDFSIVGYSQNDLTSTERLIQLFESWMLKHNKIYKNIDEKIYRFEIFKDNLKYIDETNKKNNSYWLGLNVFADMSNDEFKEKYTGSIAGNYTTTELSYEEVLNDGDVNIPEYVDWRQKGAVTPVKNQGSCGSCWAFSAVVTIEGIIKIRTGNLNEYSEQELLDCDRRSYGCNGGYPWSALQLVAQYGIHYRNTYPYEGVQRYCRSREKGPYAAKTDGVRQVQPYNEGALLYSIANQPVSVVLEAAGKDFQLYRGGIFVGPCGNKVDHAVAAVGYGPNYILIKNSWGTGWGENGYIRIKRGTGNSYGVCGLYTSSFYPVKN
# [7] = target: Rap guanine nucleotide exchange factor 3 (Homo sapiens) (UniProt O95398); test: Confirmatory qHTS for antagonist of cAMP-regulated guanine nucleotide exchange factor 3 (EPAC1) (AID 1645880); further: nearly all actives have a fitted effect of over 55% in size; further: potency means the concentration at half of the fitted maximal effect
# Chain of Rap guanine nucleotide exchange factor 3 (Homo sapiens) (O95398 whole entry, looked up): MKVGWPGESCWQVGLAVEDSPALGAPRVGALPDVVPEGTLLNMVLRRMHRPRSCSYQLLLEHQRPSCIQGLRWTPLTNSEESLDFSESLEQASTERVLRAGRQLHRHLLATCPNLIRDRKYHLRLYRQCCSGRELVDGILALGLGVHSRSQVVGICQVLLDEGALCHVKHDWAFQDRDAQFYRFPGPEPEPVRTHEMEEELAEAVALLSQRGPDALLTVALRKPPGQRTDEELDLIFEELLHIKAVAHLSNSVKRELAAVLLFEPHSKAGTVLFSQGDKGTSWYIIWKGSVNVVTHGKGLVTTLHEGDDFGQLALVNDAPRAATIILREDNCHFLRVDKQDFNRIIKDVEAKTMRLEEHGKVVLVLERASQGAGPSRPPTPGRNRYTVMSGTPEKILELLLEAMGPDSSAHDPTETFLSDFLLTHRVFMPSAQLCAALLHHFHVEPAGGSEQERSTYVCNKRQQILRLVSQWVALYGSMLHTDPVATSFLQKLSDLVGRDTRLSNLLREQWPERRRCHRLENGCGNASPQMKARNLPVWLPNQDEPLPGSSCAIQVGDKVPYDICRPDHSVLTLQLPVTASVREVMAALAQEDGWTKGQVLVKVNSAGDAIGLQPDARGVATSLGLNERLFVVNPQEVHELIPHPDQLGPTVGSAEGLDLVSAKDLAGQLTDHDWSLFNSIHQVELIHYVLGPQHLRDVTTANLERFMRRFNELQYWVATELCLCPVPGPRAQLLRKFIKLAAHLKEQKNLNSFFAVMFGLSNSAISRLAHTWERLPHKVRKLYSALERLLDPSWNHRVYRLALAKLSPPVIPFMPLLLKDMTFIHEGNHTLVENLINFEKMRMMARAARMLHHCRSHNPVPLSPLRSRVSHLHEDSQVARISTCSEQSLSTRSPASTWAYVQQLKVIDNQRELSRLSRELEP
# Method in brief: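 Released BODIPY-GDP fluoresces less than Rap1-bound BODIPY-GDP; the signal is followed at 480/540 nm at 5-min intervals over 30 min, after 5 min at room temperature. Reactions contain 100 nM EPAC1, 250 nM RAP1B-BODIPY-GDP and 50 uM GDP; results are normalized to ATA and DMSO.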
# [8] = target: Rap guanine nucleotide exchange factor 3 (Homo sapiens) (UniProt O95398); test: Confirmatory qHTS for agonist of cAMP-regulated guanine nucleotide exchange factor 3 (EPAC1) (AID 1645881); further: nearly all actives have a fitted effect of over 75% in size; further: potency means the concentration at half of the fitted maximal effect
# [9] = target: Rap guanine nucleotide exchange factor 4 (Homo sapiens) (UniProt Q8WZA2); test: Confirmatory qHTS for agonist of cAMP-regulated guanine nucleotide exchange factor 4 (EPAC2) (AID 1645884);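 further: nucleotide exchange releases bodipy-GDP from Rap1 and this lowers its fluorescence; nearly all actives have a fitted effect of over 65% in size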; further: potency means the concentration at half of the fitted maximal effect
# Chain of Rap guanine nucleotide exchange factor 4 (Homo sapiens) (Q8WZA2 whole entry, looked up, the tested form may be a part): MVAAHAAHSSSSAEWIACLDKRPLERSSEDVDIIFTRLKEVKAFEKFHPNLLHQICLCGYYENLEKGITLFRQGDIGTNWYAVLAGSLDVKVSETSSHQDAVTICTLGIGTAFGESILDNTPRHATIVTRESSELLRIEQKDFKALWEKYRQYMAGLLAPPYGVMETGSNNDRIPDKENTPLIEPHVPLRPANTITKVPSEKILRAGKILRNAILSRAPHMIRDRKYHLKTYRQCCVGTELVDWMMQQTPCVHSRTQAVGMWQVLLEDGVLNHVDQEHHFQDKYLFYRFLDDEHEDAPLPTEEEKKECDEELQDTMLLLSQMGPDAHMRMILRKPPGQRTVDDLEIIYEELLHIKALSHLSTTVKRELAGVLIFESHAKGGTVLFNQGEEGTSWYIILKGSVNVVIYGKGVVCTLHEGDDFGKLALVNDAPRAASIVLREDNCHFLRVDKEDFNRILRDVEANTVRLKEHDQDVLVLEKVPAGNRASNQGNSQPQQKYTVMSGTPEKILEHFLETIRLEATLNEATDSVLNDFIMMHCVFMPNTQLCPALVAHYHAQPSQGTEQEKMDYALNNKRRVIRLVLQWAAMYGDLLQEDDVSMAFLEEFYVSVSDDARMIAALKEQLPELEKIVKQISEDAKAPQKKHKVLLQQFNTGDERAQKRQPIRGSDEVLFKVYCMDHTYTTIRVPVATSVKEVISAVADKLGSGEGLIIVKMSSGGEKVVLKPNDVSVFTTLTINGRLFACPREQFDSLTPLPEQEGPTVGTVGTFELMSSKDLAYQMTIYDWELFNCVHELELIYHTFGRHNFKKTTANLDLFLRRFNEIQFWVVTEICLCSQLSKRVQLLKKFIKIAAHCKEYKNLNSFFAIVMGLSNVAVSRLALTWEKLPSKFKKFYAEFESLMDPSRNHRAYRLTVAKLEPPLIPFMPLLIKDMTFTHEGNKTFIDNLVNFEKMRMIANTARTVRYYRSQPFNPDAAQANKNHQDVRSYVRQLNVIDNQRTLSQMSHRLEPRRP
# [10] = target: Rap guanine nucleotide exchange factor 4 (Homo sapiens) (UniProt Q8WZA2); test: Confirmatory qHTS for antagonist of cAMP-regulated guanine nucleotide exchange factor 4 (EPAC2) (AID 1645885); further: potency means the concentration at half of the fitted maximal effect; nearly all actives have a fitted effect of over 25% in size
# [11] = Primary qHTS for inhibitors of nuclear receptor binding SET domain protein 2 (NSD2) in an RCH-ACV wild type WT cells (2C) (AID 1645877); further: potency means the concentration at half of the fitted maximal effect; nearly all actives have a fitted effect of over 70% in size
compound,measurement,setting,value
Nc1ccc2c3c(cccc13)C(=O)NC2=O,Potency,[1],2.51 µM (active)
same,Potency,[2],inactive
same,activity,[3],1.42%
same,"activity change, negative = inhibition",[4],4.2%
same,activity,[5],-4.84%
same,activity,[6],2.54%
Oc1cc(O)c2c(c1)O[C@H](c1ccc(O)c(O)c1)[C@@H](O)C2,Potency,[1],inactive
same,Potency,[2],inactive
same,Potency,Papain (Carica papaya),inactive
same,activity,[3],171%
same,"activity change, negative = inhibition",[4],4.5%
same,activity,[5],-7.72%
same,activity,[6],7.68%
CNCCc1cnc(CCC(c2ccccc2)c2ccccc2)[nH]1,Potency,[1],inactive
same,Potency,[2],inactive
same,Potency,Papain (Carica papaya),inactive
same,activity,[3],-11%
same,"activity change, negative = inhibition",[4],3.35%
same,activity,[5],-32.7%
same,activity,[6],-3.25%
O=C(O)/C=C/c1ccc(O)c(O)c1,Potency,[1],inactive
same,Potency,[2],inactive
same,Potency,Papain (Carica papaya),inactive
same,activity,[3],150%
same,"activity change, negative = inhibition",[4],0.674%
same,activity,[5],-14.8%
same,activity,[6],-0.851%
O=C(O)CCC/C=C\C[C@@H]1[C@@H](/C=C/[C@H](O)C2Cc3ccccc3C2)[C@@H](F)C[C@@H]1O,Potency,[1],inactive
same,Potency,Papain (Carica papaya),inactive
CC(/C=C/c1cccc(Oc2ccc(F)cc2)c1)N(O)C(N)=O (configuration not stated),Potency,[1],inactive
same,Potency,[2],inactive
same,Potency,[7],inactive
same,Potency,[8],inactive
same,Potency,[9],inactive
same,Potency,[10],44.1 µM (active)
CN(C)S(=O)(=O)c1ccc2c(c1)/C(=C/c1cc3c([nH]1)CCCC3)C(=O)N2,Potency,[1],inactive
same,Potency,[2],inactive
same,Potency,Papain (Carica papaya),inactive
same,Potency,[11],2.59 µM (active)
CC(=O)O[C@H]1Cc2ccccc2N(C(N)=O)c2ccccc21,Potency,[1],inactive
same,Potency,Papain (Carica papaya),inactive
N[C@@H](Cc1c[nH]c2ccccc12)C(=O)O,Potency,[1],inactive
same,Potency,Papain (Carica papaya),inactive
CC(=O)O[C@H]1CC2(C)[C@@H](C[C@@H](O)[C@H]3[C@@]4(C)CC[C@@H](O)[C@@H](C)[C@@H]4CC[C@@]32C)C1=C(CCC=C(C)C)C(=O)O (some centres not stated),Potency,[1],inactive
same,Potency,Papain (Carica papaya),inactive
c1ccc(C(NCc2cccnc2)(c2ccccc2)c2ccccc2)cc1,Potency,[1],inactive
same,Potency,[2],inactive
same,Potency,Papain (Carica papaya),inactive
same,Potency,[7],inactive
same,Potency,[8],inactive
same,Potency,[10],1.11 µM (active)
CN(C)C(=O)/N=N/C(=O)N(C)C,Potency,[1],inactive
same,Potency,[2],inactive
same,Potency,Papain (Carica papaya),inactive
same,activity,[3],-3.94%
same,"activity change, negative = inhibition",[4],0.919%
same,activity,[5],-6.49%
same,activity,[6],-4.1%
NC/C=C\C(=O)O,Potency,[1],inactive
same,Potency,[2],inactive
same,Potency,Papain (Carica papaya),inactive
same,activity,[3],-3.77%
same,"activity change, negative = inhibition",[4],4.36%
same,activity,[5],-7.89%
same,activity,[6],2.22%
C=CCN1CCc2cc(O)c(O)cc2C(c2ccccc2)C1 (configuration not stated),Potency,[1],inactive
same,Potency,[2],inactive
same,Potency,Papain (Carica papaya),inactive
same,activity,[3],101%
same,"activity change, negative = inhibition",[4],8.51%
same,activity,[5],-4.37%
same,activity,[6],-2.84%
CC(O)C(O)[C@H]1CNc2nc(N)[nH]c(=O)c2N1 (some centres not stated),Potency,[1],inactive
same,Potency,[2],inactive
same,Potency,Papain (Carica papaya),25.1 µM (active)
same,activity,[3],-9.57%
same,"activity change, negative = inhibition",[4],4.12%
same,activity,[5],-14.2%
same,activity,[6],-4.71%
Cc1nc2n(c(=O)c1CCN1CCC(c3noc4cc(F)ccc34)CC1)CCCC2O (configuration not stated),Potency,[1],inactive
same,Potency,[2],inactive
same,Potency,Papain (Carica papaya),inactive
C=C1C[C@@]23CC[C@H]4[C@@](C)(CCC[C@@]4(C)C(=O)OC4OC(CO)C(O)C(O)C4O)[C@@H]2CC[C@]1(OC1OC(CO)C(O)C(O)C1OC1OC(CO)C(O)C(O)C1O)C3 (some centres not stated),Potency,[1],inactive
same,Potency,Papain (Carica papaya),inactive
Nc1nc2c(nc(Br)n2C2OC3COP(=O)(O)O[C@@H]3C2O)c(=O)[nH]1 (some centres not stated),Potency,[1],inactive
same,Potency,Papain (Carica papaya),inactive
O=c1[nH]ccc2c(O)cccc12,Potency,[1],inactive
same,Potency,[2],inactive
same,Potency,Papain (Carica papaya),inactive
same,activity,[3],1.23%
same,"activity change, negative = inhibition",[4],2.16%
same,activity,[5],-0.246%
same,activity,[6],1.15%
CC1CCN(CC[C@H]2CCCN2S(=O)(=O)c2cccc(O)c2)CC1,Potency,[1],inactive
same,Potency,[2],inactive
same,Potency,Papain (Carica papaya),inactive
CNC(=O)c1cc2c(cn1)[nH]c1ccccc12,Potency,[1],inactive
same,Potency,[2],inactive
same,Potency,Papain (Carica papaya),25.1 µM (active)
O=C(O)Cc1ccc(O)c(O)c1,Potency,[1],inactive
same,Potency,[2],inactive
same,activity,[3],122%
same,"activity change, negative = inhibition",[4],5.19%
same,activity,[5],0.212%
same,activity,[6],4.32%
Nc1ncnc2c1nc(Br)n2C1OC2COP(=O)(O)O[C@@H]2C1O (some centres not stated),Potency,[1],inactive
same,Potency,[2],inactive
same,Potency,Papain (Carica papaya),inactive
same,Potency,[7],3.14 µM (active)
same,Potency,[8],4.46 µM (active) and 3.97 µM (active)
same,Potency,[9],3.54 µM (active) and 3.16 µM (active)
same,Potency,[10],5.55 µM (active) and 3.93 µM (active)
NCC(O)C1CCCCCCC1 (configuration not stated),Potency,[1],inactive
same,Potency,[2],inactive
same,Potency,Papain (Carica papaya),inactive
same,activity,[3],-3.91%
same,"activity change, negative = inhibition",[4],2.24%
same,activity,[5],-12%
same,activity,[6],-45.1%
Cc1cccc(C2CN(C)CCc3c2cc(O)c(O)c3Cl)c1 (configuration not stated),Potency,[1],inactive
same,Potency,Papain (Carica papaya),inactive
Nc1ncnc2c1nc(Sc1ccc(Cl)cc1)n2[C@H]1OC2COP(=O)(O)O[C@@H]2C1O (some centres not stated),Potency,[1],inactive
same,Potency,[2],inactive
same,Potency,Papain (Carica papaya),inactive
same,Potency,[7],0.789 µM (active)
same,Potency,[8],998 nM (active)
same,Potency,[9],1.77 µM (active)
same,Potency,[10],1.97 µM (active)
COc1ccc(CCn2nnnc2C2(c3ccc(C)cc3)CC2)cc1,Potency,[1],inactive
same,Potency,[2],inactive
same,Potency,[7],inactive
same,Potency,[8],inactive
N=C(N)SCCc1cnc[nH]1,Potency,[1],inactive
same,Potency,[2],inactive
same,Potency,Papain (Carica papaya),inactive
same,activity,[3],-3.06%
same,"activity change, negative = inhibition",[4],-1.52%
same,activity,[5],-8.2%
same,activity,[6],-8.19%
O=C1C2C=CC=CC2=NC(=S)N1CCN1CCC(=C(c2ccc(F)cc2)c2ccc(F)cc2)CC1 (configuration not stated),Potency,[1],inactive
same,Potency,[2],inactive
same,Potency,Papain (Carica papaya),inactive

# — PubChem BioAssay (NCATS)
